In assay [1] the target is human Peroxisome Proliferator-activated Receptor alpha (PPARa), PPARA (gene 5465) (UniProt Q07869). Briefly: ATG_PPARa_TRANS: Attagene TRANS-FACTORIAL HepG2 Assay for human Peroxisome Proliferator-activated Receptor alpha (PPARa) (AID 2283001). The method, boiled down: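 Gain-of-signal endpoint: reporter mRNA induction relative to DMSO, detected by fluorescent RT-PCR and capillary electrophoresis. HepG2 cells transiently carried GAL4-UAS-driven reporter units plus NR-Gal4 fusion; exposure lasted 24 h.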
Sequence of human Peroxisome Proliferator-activated Receptor alpha (PPARa), PPARA (gene 5465) (Q07869 whole entry, looked up, the tested form may be a part): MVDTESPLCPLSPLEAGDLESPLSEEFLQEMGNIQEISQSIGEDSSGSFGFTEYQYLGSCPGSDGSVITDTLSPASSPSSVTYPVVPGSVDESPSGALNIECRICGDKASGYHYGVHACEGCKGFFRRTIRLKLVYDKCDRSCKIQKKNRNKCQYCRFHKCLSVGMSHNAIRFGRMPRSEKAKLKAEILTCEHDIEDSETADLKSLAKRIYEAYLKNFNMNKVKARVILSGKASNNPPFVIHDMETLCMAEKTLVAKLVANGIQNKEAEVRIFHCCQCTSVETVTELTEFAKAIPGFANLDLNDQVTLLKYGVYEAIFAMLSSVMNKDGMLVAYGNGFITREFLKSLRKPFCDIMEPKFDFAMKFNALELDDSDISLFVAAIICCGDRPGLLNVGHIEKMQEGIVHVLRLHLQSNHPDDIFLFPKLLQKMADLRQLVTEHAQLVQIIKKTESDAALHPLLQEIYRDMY

In assay [2] the target is human Peroxisome Proliferator-activated Receptor delta (PPARd), PPARD (gene 5467) (UniProt Q03181). In words: ATG_PPARd_TRANS: Attagene TRANS-FACTORIAL HepG2 Assay for human Peroxisome Proliferator-activated Receptor delta (PPARd) (AID 2283002). The method, boiled down: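 HepG2 cells transiently transfected with multiplexed GAL4-UAS reporter units and exogenous chimeric NR-Gal4 proteins; 24 h compound exposure. Reporter mRNA measured by RT-PCR, 6-FAM labelling, HpaI digestion and capillary electrophoresis; gain of signal versus DMSO.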
Sequence of human Peroxisome Proliferator-activated Receptor delta (PPARd), PPARD (gene 5467) (Q03181 whole entry, looked up, the tested form may be a part): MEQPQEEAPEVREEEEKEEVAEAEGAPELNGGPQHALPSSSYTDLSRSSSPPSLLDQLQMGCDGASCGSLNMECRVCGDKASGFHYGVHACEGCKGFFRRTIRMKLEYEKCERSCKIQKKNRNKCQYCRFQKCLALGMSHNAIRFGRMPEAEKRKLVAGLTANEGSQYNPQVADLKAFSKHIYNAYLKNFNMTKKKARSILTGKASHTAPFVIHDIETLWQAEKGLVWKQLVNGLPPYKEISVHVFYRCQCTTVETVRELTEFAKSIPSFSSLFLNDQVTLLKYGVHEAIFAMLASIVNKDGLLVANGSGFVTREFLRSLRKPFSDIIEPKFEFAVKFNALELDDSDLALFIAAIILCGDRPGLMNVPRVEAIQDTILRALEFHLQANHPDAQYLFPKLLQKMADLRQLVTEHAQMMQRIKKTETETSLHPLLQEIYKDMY

For assay [3], the target named is Peroxisome proliferator-activated receptor gamma (Homo sapiens) (UniProt P37231). Briefly: ATG_PPARg_TRANS: Attagene TRANS-FACTORIAL HepG2 Assay for human Peroxisome Proliferator-activated Receptor-gamma (PPARg) (AID 2283007). The method, boiled down: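 HepG2 cells are transiently transfected with GAL4-UAS reporter units driven by chimeric NR-Gal4 fusions and dosed for 24 h. Reporter mRNA is quantified by RT-PCR, 6-FAM labelling, HpaI digestion and capillary electrophoresis. Induction is scored against DMSO.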
Sequence of Peroxisome proliferator-activated receptor gamma (Homo sapiens) (P37231 whole entry, looked up, the tested form may be a part): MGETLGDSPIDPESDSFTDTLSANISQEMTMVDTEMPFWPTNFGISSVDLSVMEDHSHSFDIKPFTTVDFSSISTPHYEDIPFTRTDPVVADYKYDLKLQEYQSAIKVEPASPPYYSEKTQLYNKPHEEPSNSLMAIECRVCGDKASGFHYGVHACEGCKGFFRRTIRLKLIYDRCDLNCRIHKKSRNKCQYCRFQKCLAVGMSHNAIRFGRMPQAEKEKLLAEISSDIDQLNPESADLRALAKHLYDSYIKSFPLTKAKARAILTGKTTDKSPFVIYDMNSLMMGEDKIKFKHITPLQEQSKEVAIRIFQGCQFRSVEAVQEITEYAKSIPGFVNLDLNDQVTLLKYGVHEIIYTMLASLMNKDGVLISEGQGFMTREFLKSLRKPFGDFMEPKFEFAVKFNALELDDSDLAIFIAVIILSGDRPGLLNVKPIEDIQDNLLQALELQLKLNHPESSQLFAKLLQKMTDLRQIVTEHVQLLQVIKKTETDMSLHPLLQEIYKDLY

In assay [4] the target is Nuclear receptor subfamily 1 group I member 2 (Homo sapiens) (UniProt O75469). In words: ATG_PXR_TRANS: Attagene TRANS-FACTORIAL HepG2 Assay for human Pregnane X Receptor (PXR) (AID 2283008). Put shortly: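 Fluorescence intensity of FAM-labelled, HpaI-digested reporter amplicons, separated by capillary electrophoresis, quantifies induction. HepG2 cells with PXR-Gal4 trans-reporter system were exposed 24 h; DMSO defines baseline.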
Sequence of Nuclear receptor subfamily 1 group I member 2 (Homo sapiens) (O75469 whole entry, looked up, the tested form may be a part): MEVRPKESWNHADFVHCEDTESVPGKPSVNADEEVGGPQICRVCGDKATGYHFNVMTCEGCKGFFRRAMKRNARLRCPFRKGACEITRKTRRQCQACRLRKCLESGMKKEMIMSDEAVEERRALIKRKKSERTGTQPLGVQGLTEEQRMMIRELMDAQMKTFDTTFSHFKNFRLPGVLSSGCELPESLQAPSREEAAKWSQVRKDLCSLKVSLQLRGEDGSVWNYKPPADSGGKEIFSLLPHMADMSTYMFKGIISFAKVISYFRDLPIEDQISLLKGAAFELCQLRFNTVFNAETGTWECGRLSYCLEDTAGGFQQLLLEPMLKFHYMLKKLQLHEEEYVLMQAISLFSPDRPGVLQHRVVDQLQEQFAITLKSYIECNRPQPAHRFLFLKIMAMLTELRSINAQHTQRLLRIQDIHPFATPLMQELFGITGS

The target of assay [5] is human RAR-related Orphan Receptor gamma (RORg), RORC (gene 6097) (UniProt P51449). In words: ATG_RORg_TRANS: Attagene TRANS-FACTORIAL HepG2 Assay for human RAR-related Orphan Receptor gamma (RORg) (AID 2283011). Put shortly: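 HepG2 cells transiently transfected with GAL4-UAS reporter units and chimeric RORg-Gal4 construct; after 24 h chemical exposure, reporter mRNA measured by RT-PCR with fluorescent capillary electrophoresis, gain of signal fitted against DMSO.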
Sequence of human RAR-related Orphan Receptor gamma (RORg), RORC (gene 6097) (P51449 whole entry, looked up, the tested form may be a part): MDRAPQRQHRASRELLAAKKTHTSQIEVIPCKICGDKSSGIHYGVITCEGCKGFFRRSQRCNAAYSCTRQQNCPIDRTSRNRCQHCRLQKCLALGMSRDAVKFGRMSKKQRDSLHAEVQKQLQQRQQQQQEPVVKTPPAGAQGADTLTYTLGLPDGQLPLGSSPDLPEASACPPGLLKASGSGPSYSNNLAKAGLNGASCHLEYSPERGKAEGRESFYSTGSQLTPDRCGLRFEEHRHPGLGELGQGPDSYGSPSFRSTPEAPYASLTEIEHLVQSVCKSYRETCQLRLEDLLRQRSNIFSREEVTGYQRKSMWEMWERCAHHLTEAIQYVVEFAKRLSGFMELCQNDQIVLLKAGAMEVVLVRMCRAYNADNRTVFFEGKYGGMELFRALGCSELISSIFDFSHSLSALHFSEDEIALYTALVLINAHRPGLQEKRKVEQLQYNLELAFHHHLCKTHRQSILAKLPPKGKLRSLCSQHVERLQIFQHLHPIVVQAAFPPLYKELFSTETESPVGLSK

Assay [6] addresses human Thyroid Receptor alpha (THRa1), THRA (gene 7067) (UniProt P10827). Briefly: ATG_THRa1_TRANS: Attagene TRANS-FACTORIAL HepG2 Assay for human Thyroid Receptor alpha (THRa1) (AID 2283014). Put shortly: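 HepG2 cells transiently transfected with chimeric NR-Gal4 and GAL4-UAS reporter units, dosed 24 h. Reporter mRNA quantified by RT-PCR, fluorescent labeling, HpaI digestion and capillary electrophoresis; gain-of-signal fit versus DMSO.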

For assay [7], the target named is Retinoic acid receptor RXR-alpha (Homo sapiens) (UniProt P19793). Briefly: ATG_RXRa_TRANS: Attagene TRANS-FACTORIAL HepG2 Assay for human Retinoid X Receptor alpha (RXRa) (AID 2283012). Put shortly:
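Transient transfection of human HepG2 with multiple GAL4-UAS reporter constructs; 24 h compound exposure; total RNA isolated, reverse-transcribed, PCR-amplified, 6-FAM labelled, HpaI-cut, resolved by capillary electrophoresis. Positive-direction fit versus DMSO.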

The target in assay [8] is human Retinoid X Receptor beta (RXRb), RXRB (gene 6257) (UniProt P28702). In words: ATG_RXRb_TRANS: Attagene TRANS-FACTORIAL HepG2 Assay for human Retinoid X Receptor beta (RXRb) (AID 2283013). Put shortly:
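Transfect HepG2 with GAL4-UAS multi-reporter constructs (chimeric NR-Gal4, TRANS format); dose compound 24 h; isolate RNA, RT-PCR, FAM primer extension, HpaI digest; quantify by capillary electrophoresis; positive direction vs DMSO.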

The target of assay [9] is human RAR-related Orphan Receptor beta (RORb), RORB (gene 6096) (UniProt Q92753). Briefly: ATG_RORb_TRANS: Attagene TRANS-FACTORIAL HepG2 Assay for human RAR-related Orphan Receptor beta (RORb) (AID 2283010). Put shortly: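 Readout is reporter-gene mRNA induction, detected as fluorescence after RT-PCR and capillary electrophoresis, fitted for gain of signal against DMSO controls. Transiently transfected HepG2 liver cells carrying GAL4-UAS reporter constructs were treated for 24 hours.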
Sequence of human RAR-related Orphan Receptor beta (RORb), RORB (gene 6096) (Q92753 whole entry, looked up, the tested form may be a part): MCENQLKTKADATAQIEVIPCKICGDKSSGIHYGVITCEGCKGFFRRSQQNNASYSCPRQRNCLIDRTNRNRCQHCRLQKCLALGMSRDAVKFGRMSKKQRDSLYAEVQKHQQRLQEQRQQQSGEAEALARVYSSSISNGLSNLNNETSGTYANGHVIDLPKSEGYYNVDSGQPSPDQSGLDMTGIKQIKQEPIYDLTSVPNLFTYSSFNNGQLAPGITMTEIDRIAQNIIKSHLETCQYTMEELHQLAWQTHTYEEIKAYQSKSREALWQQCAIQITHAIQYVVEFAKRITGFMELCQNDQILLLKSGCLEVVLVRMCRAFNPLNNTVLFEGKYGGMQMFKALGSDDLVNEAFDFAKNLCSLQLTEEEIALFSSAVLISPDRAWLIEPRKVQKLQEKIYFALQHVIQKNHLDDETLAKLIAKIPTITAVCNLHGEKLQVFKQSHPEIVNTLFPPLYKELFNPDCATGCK

Inconclusive results are not listed. Active and inactive are the calls of the source. How the source made its calls: active means hit-call score of the fitted dose curve at least 0.9, where 1 is the maximum; inconclusive means response in the unintended direction; inactive means score below 0.9.

Sequence of human Thyroid Receptor alpha (THRa1), THRA (gene 7067) (P10827 whole entry, looked up, the tested form may be a part): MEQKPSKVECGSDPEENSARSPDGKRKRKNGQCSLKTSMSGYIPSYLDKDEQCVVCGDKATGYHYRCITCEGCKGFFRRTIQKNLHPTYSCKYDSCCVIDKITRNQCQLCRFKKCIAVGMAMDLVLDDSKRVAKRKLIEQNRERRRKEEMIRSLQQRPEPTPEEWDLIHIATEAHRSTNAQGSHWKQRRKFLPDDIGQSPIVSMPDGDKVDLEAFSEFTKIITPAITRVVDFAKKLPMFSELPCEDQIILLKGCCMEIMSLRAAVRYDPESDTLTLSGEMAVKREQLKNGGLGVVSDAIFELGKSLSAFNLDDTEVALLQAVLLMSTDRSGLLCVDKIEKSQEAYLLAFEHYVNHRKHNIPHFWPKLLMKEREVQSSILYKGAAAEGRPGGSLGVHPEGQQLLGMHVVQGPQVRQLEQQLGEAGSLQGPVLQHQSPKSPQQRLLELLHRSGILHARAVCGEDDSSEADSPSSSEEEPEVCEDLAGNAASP
Sequence of Retinoic acid receptor RXR-alpha (Homo sapiens) (P19793 whole entry, looked up, the tested form may be a part): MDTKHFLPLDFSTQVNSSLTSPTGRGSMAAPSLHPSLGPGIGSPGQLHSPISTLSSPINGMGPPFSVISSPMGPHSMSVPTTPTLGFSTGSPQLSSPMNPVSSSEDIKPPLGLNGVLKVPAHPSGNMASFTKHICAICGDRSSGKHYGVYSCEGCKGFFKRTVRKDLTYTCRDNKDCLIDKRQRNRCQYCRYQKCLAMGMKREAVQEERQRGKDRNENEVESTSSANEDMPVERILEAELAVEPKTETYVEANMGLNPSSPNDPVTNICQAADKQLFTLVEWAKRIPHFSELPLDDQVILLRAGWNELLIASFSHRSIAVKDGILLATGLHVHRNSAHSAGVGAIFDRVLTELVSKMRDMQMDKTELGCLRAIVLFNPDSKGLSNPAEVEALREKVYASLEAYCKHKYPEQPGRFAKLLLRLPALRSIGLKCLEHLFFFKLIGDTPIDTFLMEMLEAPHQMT
Sequence of human Retinoid X Receptor beta (RXRb), RXRB (gene 6257) (P28702 whole entry, looked up, the tested form may be a part): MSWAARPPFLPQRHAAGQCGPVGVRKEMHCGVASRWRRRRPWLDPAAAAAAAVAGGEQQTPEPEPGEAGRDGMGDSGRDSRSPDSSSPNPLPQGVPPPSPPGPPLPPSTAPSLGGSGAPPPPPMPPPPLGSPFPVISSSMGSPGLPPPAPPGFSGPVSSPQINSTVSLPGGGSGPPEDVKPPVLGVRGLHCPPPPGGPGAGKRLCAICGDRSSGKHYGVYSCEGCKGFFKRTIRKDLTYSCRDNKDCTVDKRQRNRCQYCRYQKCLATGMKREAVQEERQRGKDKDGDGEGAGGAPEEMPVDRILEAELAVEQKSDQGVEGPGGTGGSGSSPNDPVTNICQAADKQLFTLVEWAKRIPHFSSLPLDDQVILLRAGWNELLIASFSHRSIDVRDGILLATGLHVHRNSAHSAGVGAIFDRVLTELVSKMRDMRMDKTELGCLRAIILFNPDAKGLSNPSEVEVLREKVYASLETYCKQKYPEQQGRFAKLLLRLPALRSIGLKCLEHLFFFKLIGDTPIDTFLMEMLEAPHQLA

For `CCC(=O)OC/C=C(\C)CCC=C(C)C`, the molecule was called inactive in assay [1], in assay [2], in [3], in assay [4], in assay [5] and in assay [6].

As for `CN(C)c1ccc(C=O)cc1`, the molecule was classed as inactive in [1], in assay [2], in assay [3], in assay [4], in assay [5] and in assay [7]. Further, the molecule was called inactive in assay [8] and in [6].

For `CC(C)N1C(=O)c2ccccc2C1=O`, the molecule was called inactive in assay [1], in assay [2], in [3], in [4], in assay [9] and in assay [8]. For the same molecule, in assay [6], the outcome was inactive.

Take `S=c1[nH][nH]c(=S)s1`: the call in assay [1], in assay [2], in assay [4], in assay [5], in assay [7] and in assay [8] was inactive. Besides, the call in assay [6] was inactive.

Turning to `CCCCCc1cccc(=O)o1`, the result in assay [1], in assay [2], in assay [4], in assay [7], in assay [8] and in [6] was inactive. Moreover, the concentration at half-maximal activity (AC50) (in general, the concentration at which the activity in the assay is half-maximal) in assay [3] is 10.6 µM (active).

As to `CC(=N[Si](C)(C)C)O[Si](C)(C)C`, the outcome in [1], in assay [2], in assay [9], in [5] and in assay [6] was inactive.

On to `C/C=C(\C)C(=O)OC/C=C(\C)CCC=C(C)C`, for which the molecule was classed as inactive in [1], in [2], in assay [4], in assay [9] and in assay [6]. Also, the AC50 in assay [3] was 12.3 µM (active); in [7], 30.7 µM (active); in assay [8], 4.63 µM (active).

Turning to `O=S(=O)(O)CCCN1CCOCC1`, the molecule was classed as inactive in [1], in [2], in assay [3], in assay [4], in [7] and in [8].

With `CN(C)C(=O)Nc1ccccc1`, the molecule was called inactive in assay [1], in assay [2], in [3], in [4], in assay [5] and in [6].

As for `O=C(OCc1ccccc1)c1ccccc1O`, the call in assay [1], in [2], in assay [9], in [7] and in assay [6] was inactive. The figures for the half-maximal activity concentration (AC50) in assay [4] and in assay [8] were 62.7 µM (active) and 50.1 µM (active), respectively.

Turning to `C=CC(=O)OCCCCCC`, the result in assay [1], in assay [2], in [4], in assay [7] and in [6] was inactive.

With `[O-]/[N+](=N\O)c1ccccc1`, the molecule was classed as inactive in assay [1], in assay [2], in assay [4], in assay [5] and in assay [8]. The AC50 in assay [3] was 16.6 µM (active).

`CCO[Si](CC)(OCC)OCC`: the call in [1], in assay [2] and in [5] was inactive. Further, the AC50 in assay [4] was 2.84 µM (active).

Turning to `O=c1cc[nH]cc1`, the molecule was classed as inactive in assay [1], in assay [2], in [9], in assay [5], in assay [7] and in [8]. In addition, the result in assay [6] was inactive.

As to `CC1=CC[C@@H](C(C)(C)O)CC1`, the outcome in assay [1], in assay [2], in assay [3], in assay [4], in [9] and in assay [8] was inactive. In [6], the result was inactive.

Regarding `CN(C)CCC=C1c2ccccc2CCc2ccccc21`, the outcome in assay [1], in assay [2], in [3], in assay [5], in assay [7] and in [6] was inactive. Besides, the AC50 in assay [4] was 24 µM (active).

On to `CCCCCCCCCCCCCCCCCC(=O)OCCCCCCCCCCCCCC(C)C`, for which the result in assay [1], in assay [2], in assay [3], in assay [4], in assay [5] and in assay [7] was inactive. The result in assay [8] and in [6] was inactive.

(Values after PubChem BioAssay (EPA / NIEHS).)
